Consider three compounds from PubChem BioAssay (NCATS).

Assay [1] is described as follows: AP1 Signaling Pathway (AID 357; active = well fitted curve in either direction with a large enough effect, not every such curve was filed as active;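 note: ME-180 reporter cells stimulated with EGF at its EC50 level; % is set by controls: 0 for no effect and ±100 for the full control effect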). The following applies: ME-180 AP-1-bla reporter, EGF-induced, beta-lactamase ratio, 5 h; at 7.69 µM (top of the series) unless noted. The procedure, abridged:
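Read-out was the 460nm/530nm emission ratio (excitation 405nm) after CCF4 loading for 2.5 hours at room temperature. Cells carried an AP-1-driven beta-lactamase reporter, were stimulated with EC50 EGF plus compound for 5 hours, and AC50 values came from titrations.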

For assay [2], the target named is Cytochrome P450 1A2 (Homo sapiens) (UniProt P05177). Nature of the assay: p450-cyp1a2 (AID 410; calls by dose curve; note: potency is the fitted concentration of half-maximal effect). The procedure, abridged: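 Luminescent readout of luciferin formed from Luciferin-ME by human CYP1A2; data normalized against complete inhibition by 57 uM furafylline. Enzyme 20nM, substrate 100uM at Km, 100mM KPO4 buffer, 60 min reaction at room temperature.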
Assay [3] in a line: NFAT Signaling Pathway (AID 444; active = well fitted curve in either direction with a large enough effect, not every such curve was filed as active;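 note: carbachol stimulus at about its EC50 of 1 µM final; % is set by controls: 0 for no effect and ±100 for the full control effect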). The following applies: Jurkat NFAT-bla M1, carbachol, beta-lactamase ratio, 5 h; at 7.69 µM (top of the series) unless noted. The procedure, abridged:
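Jurkat cells with NFAT-driven β-lactamase reporter and co-expressed M1 receptor, stimulated with carbachol (final 1 uM, ~EC50), compound titration, 5 h at 37 °C. CCF4 loaded 1 h at RT; 460/530 nm ratio gave %activity and AC50.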

Assay [4] can be described thus: Stat Signaling Pathway (AID 446; active = well fitted curve in either direction with a large enough effect, not every such curve was filed as active;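 note: ME-180 cervical cancer cells given 40 pM IL-6 alongside compound; SIE-controlled beta-lactamase reporter measured as 460/530 nm FRET emission ratio; % is set by controls: 0 for no effect and ±100 for the full control effect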). The following applies: ME-180 SIE beta-lactamase reporter, IL-6 stimulated, 5 h; at 7.69 µM (top of the series) unless noted. The method, boiled down: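 ME-180 cells carrying a SIE-driven beta-lactamase reporter are stimulated with 40 pM IL-6 for 5 h at 37C in the presence of compound. The 460/530 nm FRET substrate ratio is read after 2.5 h at RT. Data are normalised to 300 pM IL-6 and to 125 nM JAK inhibitor controls.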

Assay [5] deals with Glucocorticoid receptor (Homo sapiens) (UniProt P04150). Nature of the assay: GR-EFC Redistribution (AID 451; calls by dose curve; note: potency is the fitted concentration of half-maximal effect). The settings on record: CHO-K1 GR-EFC translocation, beta-gal luminescence, 2 h. The procedure, abridged: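 CHO-K1 cells expressing nuclear EA and GR-ED fragments of b-gal; compounds titrated up to 46 uM final, 2 h at 37 C. GR nuclear translocation read as complemented b-gal luminescence after 1 h RT detection.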

For assay [6], the target named is Mitogen-activated protein kinase 10 (Mus musculus) (UniProt Q61831). The experiment in a line: JNK3 AlphaScreen Assay (AID 530; active = well fitted curve in either direction with a large enough effect, not every such curve was filed as active;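 note: kinase came from lysate of stimulated human HepG2 cells; signal reports phosphorylation of biotinylated GST-cJun 1-79 at Ser73 with 10 µM ATP; % is set by controls: 0 for no effect and ±100 for the full control effect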). The procedure, abridged:
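Pre-activated (IL-1β/TNFα) JNK3 in HepG2 lysates phosphorylates biotin-GST-cJun(1-79), 10 uM ATP; anti-phospho-cJun(Ser73) AlphaScreen read at room temperature, pH 7.6 Tris buffer. Compounds pre-incubated 15 min as titrations.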

The target of assay [7] is 3',5'-cyclic-AMP phosphodiesterase 4B (Homo sapiens) (UniProt Q07343). Nature of the assay: qHTS Assay for Inhibitors of PDE-IV (AID 607; active = well fitted activation curve with a large enough effect in the main read-out, with a control signal flat, not every such curve was filed as active; note: % of control where 0% means no effect). The method, boiled down: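 HEK293 ACTOne cells with CNG channel (1000/well), endogenous PDE4; membrane potential dye, compounds up to 22.9 uM final. Fluorescence Ex 535/Em 590; RO 20-1724 (100 uM final) as reference.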
Assay [8] in a line: qHTS Assay for Lipid Storage Modulators (AID 1519; calls by dose curve). The settings on record: Drosophila S3 cells, BODIPY lipid droplet/cell ratio, laser cytometry, cells loaded with oleic acid; for activity change, negative = inhibition: at 57.5 µM (top of the series). The method, boiled down: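 Cells seeded at 5,000 per well were treated with compounds over a concentration series and loaded with oleic acid (400 uM, as added). Lipid droplet fluorescence (488 nm excitation, 500-530 nm channel) was read by laser-scanning cytometry and normalized to 20 uM Triacsin C.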

The target in assay [9] is Dual specificity protein kinase CLK4 (Homo sapiens) (UniProt Q9HAZ1). Nature of the assay: qHTS Assay for Inhibitors of CDC-like Kinase 4 (Kinase-Glo Assay) (AID 1770). Note: nearly all actives have a fitted effect of over 65% in size. Note: potency is the fitted concentration of half-maximal effect. The procedure, abridged: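 Substrate mix (RS peptide 100 uM, ATP 1 uM) dispensed, compound pinned in, then Clk4 added to 25 nM final. Incubated 4.5 h at RT; Kinase-Glo reagent added, luminescence read after 5 min.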

Assay [10] shares this target. Nature of the assay: qHTS Assay for Inhibitors of CDC-like Kinase 4 (ADP-Glo Assay) (AID 1771). Note: nearly all actives have a fitted effect of over 70% in size. Note: potency is the fitted concentration of half-maximal effect. The procedure, abridged: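 Luminescence from ADP-Glo reports ADP produced by 25 nM Clk4 acting on 100 uM RS repeat peptide with 1 uM ATP over 1 hr at room temperature; residual ATP is depleted before ADP is converted to ATP for detection.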
The target is the same in assay [11]. Nature of the assay: qHTS Assay for Inhibitors of CDC-like Kinase 4 (ADP-FP Assay) (AID 1795). Note: nearly all actives have a fitted effect of over 60% in size. Note: potency is the fitted concentration of half-maximal effect. The method, boiled down: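 Clk4 6.25 nM; RS peptide 100 uM; ATP 1 uM; 25 mM Tris pH 7.5, 10 mM MgCl2; 1 h reaction. ADP detected via antibody/orange tracer FP displacement; TG003 positive control.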
In assay [12] the target is Ubiquitin carboxyl-terminal hydrolase 1 (Homo sapiens) (UniProt O94782). Nature of the assay: Inhibitors of USP1/UAF1: Pilot qHTS (AID 504865).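 Note: rhodamine fluorescence freed from ubiquitin-rhodamine substrate followed over time; top concentration of the series differs between compounds; % is set by controls: 0 for no effect and ±100 for the full control effect; nearly all actives have a fitted effect of over 35% in size.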 The procedure, abridged: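 In 50mM HEPES pH 7.8 containing 0.5mM EDTA, 1mM TCEP, 0.1 mg/ml BSA and 0.01% Tween-20, 1nM USP1/UAF1 is exposed to compound for 15 min, then Ub-Rho (150nM final) is added and fluorescence is read over time.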

Assay [13] is described as follows: Primary qHTS for small molecule stabilizers of the endoplasmic reticulum resident proteome: Secreted ER Calcium Modulated Protein (SERCaMP) assay (AID 1508630). Note: % is set by controls: 0 for no effect and ±100 for the full control effect. The method, boiled down: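 GLuc-SERCaMP-expressing SH-SY5Y cells, pretreated 16 h with compound, are challenged with thapsigargin to empty ER calcium stores; after 4 h, coelenterazine is added directly to the medium and luminescence is imaged.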

Assay [14] addresses Lysosomal acid glucosylceramidase (Homo sapiens) (UniProt P04062). The experiment in a line: Glucocerebrosidase-p2 (AID 348; in the data active = potency below about 10 µM; note: potency is the fitted concentration of half-maximal effect). The settings on record: purified GBA, blue fluorogenic substrate, 40 min. The method, boiled down: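 Compounds titrated from 0.6 nM upwards against 0.2 nM enzyme in pH 5.9 citric acid/KH2PO4, taurocholate, tween-20; blue fluorogenic substrate 80 uM, 40 min room temperature, stopped and read Ex 365/Em 440 for AC50.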

Assay [15] deals with Glucocorticoid receptor (Homo sapiens) (UniProt P04150). The experiment in a line: GR-GFP Redistribution (AID 450;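 active = compounds whose dose series gives a full or clear partial fitted curve of increased nuclear translocation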; note: potency is the fitted concentration of half-maximal effect). The following applies: U2OS GR-GFP nuclear translocation, laser cytometry, 2 h.
Assay [16] addresses Cytochrome P450 3A4 (Homo sapiens) (UniProt P08684). The experiment in a line: qHTS Assay for Activators of Cytochrome P450 3A4 (AID 885). Note: nearly all actives have a fitted effect of over 65% in size. The method, boiled down:
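Human CYP3A4 (20 nM) with Luciferin-PPXE at 25 uM (its KM) in 200 mM KPO4; 10 min compound preincubation, then NADPH regeneration and 60 min reaction at RT. Luciferin read by luminescence; normalized to 57 uM ketoconazole full inhibition.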

Assay [17] can be described thus: qHTS Assay for Identification of Small Molecule Agonists for Hypoxia Response Element Signaling Pathway (AID 914; active = well fitted activation curve with a large enough effect in the signal ratio, with a control signal flat, not every such curve was filed as active; the % refers to the signal ratio; note: potency is the fitted concentration of half-maximal effect). The settings on record: ME-180 (cervical carcinoma) HRE-bla reporter, beta-lactamase ratio, CoCl2, 17 h; activation: stronger effect = higher value. The procedure, abridged:
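ME-180 cells carrying an HRE-driven beta-lactamase reporter were treated with compounds in a titration series plus an EC50 level of CoCl2 for 17 h at 37 degrees Celsius; CCF4 readout as the 460nm/530nm ratio gave AC50 values.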

Where [18] appears, read: measured here: cell count channel max response.
[19] abbreviates: measured here: lipid channel max response.

Molecules are shown by their SMILES. Inconclusive results are not listed. Active and inactive are the calls of the source. Unless noted, calls come from the whole dose curve; as a rule, active = well fitted curve in the direction sought with a large enough effect; inconclusive = small, poorly fitted or top-dose-only effect, or another doubt; inactive = no such curve, though single readings can be large; an effect the other way counts as inactive or inconclusive.

Sequence of Dual specificity protein kinase CLK4 (Homo sapiens) (Q9HAZ1 whole entry, looked up): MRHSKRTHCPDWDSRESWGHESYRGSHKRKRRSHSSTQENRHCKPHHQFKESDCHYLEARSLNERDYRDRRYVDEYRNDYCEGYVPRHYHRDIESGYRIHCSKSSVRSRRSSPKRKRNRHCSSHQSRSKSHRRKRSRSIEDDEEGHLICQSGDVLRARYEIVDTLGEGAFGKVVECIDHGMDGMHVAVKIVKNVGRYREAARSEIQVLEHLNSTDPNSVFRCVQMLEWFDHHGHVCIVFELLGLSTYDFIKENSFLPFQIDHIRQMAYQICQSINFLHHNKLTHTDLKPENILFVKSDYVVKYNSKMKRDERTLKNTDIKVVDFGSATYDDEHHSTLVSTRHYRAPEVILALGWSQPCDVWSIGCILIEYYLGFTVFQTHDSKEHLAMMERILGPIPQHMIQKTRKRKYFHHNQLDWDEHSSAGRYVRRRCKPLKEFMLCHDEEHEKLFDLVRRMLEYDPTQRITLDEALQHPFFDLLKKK
Sequence of Ubiquitin carboxyl-terminal hydrolase 1 (Homo sapiens) (O94782 whole entry, looked up): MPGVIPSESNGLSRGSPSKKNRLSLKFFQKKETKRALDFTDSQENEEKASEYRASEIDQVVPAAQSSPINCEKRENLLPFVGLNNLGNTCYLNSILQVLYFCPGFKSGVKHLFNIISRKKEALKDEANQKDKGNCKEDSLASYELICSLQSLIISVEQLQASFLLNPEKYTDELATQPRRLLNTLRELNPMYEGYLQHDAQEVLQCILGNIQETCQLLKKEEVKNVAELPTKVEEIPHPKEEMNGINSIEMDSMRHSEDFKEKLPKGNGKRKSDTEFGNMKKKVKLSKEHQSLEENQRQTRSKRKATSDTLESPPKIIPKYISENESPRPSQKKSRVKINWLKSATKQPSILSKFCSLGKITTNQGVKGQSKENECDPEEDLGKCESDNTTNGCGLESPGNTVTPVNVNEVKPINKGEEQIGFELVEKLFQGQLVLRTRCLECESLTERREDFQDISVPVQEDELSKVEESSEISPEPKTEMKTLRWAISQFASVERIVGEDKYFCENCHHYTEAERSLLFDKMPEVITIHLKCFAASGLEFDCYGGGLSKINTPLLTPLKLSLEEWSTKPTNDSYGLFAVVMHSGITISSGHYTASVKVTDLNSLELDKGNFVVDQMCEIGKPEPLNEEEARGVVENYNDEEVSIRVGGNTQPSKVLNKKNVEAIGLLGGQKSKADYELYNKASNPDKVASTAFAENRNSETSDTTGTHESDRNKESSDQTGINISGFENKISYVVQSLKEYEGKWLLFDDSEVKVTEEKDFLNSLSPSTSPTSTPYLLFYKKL
Sequence of Glucocorticoid receptor (Homo sapiens) (P04150 whole entry, looked up, the tested form may be a part): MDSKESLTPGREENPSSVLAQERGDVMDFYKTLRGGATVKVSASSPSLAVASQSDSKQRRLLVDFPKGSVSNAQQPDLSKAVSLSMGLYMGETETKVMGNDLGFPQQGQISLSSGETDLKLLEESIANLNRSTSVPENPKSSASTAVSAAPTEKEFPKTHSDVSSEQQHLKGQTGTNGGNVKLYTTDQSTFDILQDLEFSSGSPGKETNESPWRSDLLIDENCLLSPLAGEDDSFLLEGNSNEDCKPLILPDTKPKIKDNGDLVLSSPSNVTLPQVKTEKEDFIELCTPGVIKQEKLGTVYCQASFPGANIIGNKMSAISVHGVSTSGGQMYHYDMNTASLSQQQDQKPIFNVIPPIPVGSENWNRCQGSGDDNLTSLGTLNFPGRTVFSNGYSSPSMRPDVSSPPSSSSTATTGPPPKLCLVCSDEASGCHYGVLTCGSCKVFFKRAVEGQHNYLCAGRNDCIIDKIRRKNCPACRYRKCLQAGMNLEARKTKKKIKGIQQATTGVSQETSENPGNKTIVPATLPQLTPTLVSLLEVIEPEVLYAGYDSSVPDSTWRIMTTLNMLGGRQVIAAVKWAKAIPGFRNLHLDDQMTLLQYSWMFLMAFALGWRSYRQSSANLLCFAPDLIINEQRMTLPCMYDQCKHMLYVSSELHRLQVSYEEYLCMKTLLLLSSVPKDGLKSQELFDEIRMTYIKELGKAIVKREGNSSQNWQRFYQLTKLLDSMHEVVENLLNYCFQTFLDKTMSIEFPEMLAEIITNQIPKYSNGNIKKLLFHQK
Sequence of 3',5'-cyclic-AMP phosphodiesterase 4B (Homo sapiens) (Q07343 whole entry, looked up): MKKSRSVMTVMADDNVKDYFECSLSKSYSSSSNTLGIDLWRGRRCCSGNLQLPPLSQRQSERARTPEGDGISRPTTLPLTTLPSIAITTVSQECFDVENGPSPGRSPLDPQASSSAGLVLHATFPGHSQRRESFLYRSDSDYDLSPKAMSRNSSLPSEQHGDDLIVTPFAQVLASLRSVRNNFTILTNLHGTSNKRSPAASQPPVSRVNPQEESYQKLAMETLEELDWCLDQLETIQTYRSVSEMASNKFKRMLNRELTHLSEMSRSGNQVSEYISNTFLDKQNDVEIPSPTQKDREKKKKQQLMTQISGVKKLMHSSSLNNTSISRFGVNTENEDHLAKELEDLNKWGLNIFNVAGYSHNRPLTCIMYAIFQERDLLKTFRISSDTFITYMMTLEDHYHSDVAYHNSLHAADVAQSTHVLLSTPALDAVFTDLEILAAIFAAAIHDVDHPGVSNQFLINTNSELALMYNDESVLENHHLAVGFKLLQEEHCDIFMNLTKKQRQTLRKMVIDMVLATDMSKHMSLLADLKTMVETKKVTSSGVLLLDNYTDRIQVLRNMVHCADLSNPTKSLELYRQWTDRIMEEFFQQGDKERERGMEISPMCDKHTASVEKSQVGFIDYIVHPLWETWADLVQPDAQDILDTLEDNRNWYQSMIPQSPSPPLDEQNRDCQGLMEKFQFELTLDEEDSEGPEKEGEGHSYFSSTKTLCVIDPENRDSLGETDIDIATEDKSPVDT
Sequence of Cytochrome P450 1A2 (Homo sapiens) (P05177 whole entry, looked up): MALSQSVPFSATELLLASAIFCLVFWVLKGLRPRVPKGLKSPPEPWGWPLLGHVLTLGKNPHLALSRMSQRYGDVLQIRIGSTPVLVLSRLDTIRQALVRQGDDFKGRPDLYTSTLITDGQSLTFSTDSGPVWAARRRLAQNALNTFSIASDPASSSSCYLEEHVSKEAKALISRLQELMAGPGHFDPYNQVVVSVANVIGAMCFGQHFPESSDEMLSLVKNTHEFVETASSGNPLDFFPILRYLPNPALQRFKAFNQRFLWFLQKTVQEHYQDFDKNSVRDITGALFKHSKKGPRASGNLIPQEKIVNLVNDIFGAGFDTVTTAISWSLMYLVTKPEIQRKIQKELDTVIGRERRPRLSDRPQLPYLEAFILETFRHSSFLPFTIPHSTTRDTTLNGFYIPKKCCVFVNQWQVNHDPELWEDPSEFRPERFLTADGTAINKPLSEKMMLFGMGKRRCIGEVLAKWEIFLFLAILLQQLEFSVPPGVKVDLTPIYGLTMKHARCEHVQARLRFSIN
Sequence of Cytochrome P450 3A4 (Homo sapiens) (P08684 whole entry, looked up): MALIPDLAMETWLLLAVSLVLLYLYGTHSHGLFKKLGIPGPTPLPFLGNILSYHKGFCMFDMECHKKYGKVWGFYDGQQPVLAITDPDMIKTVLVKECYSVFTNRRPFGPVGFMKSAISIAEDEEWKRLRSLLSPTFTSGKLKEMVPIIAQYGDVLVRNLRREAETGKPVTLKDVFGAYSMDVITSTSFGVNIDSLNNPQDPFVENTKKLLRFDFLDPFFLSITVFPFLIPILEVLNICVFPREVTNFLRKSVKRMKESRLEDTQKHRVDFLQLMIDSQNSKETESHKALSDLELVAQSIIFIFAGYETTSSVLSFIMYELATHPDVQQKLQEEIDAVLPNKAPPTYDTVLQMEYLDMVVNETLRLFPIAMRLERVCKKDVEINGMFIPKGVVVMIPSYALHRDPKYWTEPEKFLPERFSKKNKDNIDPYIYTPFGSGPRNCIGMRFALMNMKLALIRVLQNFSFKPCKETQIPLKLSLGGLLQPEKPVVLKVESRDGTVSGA
Sequence of Lysosomal acid glucosylceramidase (Homo sapiens) (P04062 whole entry, looked up): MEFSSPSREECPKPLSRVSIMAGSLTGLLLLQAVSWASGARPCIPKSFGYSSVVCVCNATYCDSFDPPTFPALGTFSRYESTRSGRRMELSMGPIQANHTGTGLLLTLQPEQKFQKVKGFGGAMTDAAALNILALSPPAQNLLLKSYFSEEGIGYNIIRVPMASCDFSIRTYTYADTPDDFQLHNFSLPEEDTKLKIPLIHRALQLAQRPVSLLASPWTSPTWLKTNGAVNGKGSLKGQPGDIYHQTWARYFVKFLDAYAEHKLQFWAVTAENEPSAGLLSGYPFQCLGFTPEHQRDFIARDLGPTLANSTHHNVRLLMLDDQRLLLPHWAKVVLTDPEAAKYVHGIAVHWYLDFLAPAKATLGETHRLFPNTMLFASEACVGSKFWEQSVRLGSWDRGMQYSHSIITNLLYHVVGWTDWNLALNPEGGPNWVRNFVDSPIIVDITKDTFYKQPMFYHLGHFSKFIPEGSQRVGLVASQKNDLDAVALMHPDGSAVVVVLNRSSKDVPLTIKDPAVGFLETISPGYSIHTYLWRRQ

As for `c1nc(NC2CCNCC2)c2cc(-c3ccoc3)ccc2n1`, the activity change, negative = inhibition is -0.789% (inactive) in assay [1], 12.3% (inactive) in assay [3] and 0.0897% (inactive) in [8]. The Potency in [2] is 25.1 µM (active); in assay [5], > 46 µM (inactive); in assay [9] it was 0.891 µM (active); in assay [10] it was 1 µM (active); in assay [11] it was 0.631 µM (active). Moreover, the activity, negative = inhibition in [4] is -3% (inactive). Besides, the compound was called inactive in assay [6]. The Potency entry in assay [7], in [12] and in [13] was “inactive” each time. The max response amounted to 13.4% in [8] (setting [18]) and 11.3% in assay [8] (setting [19]).
For the compound `CN1CCN(c2ncc3nc(-c4cc(F)cc(F)c4)c(=O)n(Cc4cccs4)c3n2)CC1`, the Potency in assay [14] was > 11.4 µM (inactive); in [2], 6.31 µM (active); in assay [15], > 9.22 µM (inactive); in [5], > 46 µM (inactive); in [17], 3.16 µM (active). In addition, the figures for the activity change, negative = inhibition in assay [3] and in [8] were 168% [activator] (active) and -9.14% (inactive), respectively. Further, the compound was called inactive in assay [6]. Also, the Potency entry in [7], in assay [16], in assay [9], in [10], in assay [11] and in assay [12] was “inactive” each time. Further, in [13], the Potency entry was “inactive”. Besides, the results for the max response in assay [8] (setting [18]) and in assay [8] (setting [19]) were 17.2% and 3.46%, respectively.
Take `CCNc1ncc2nc(-c3cccs3)c(=O)n(C)c2n1`: the Potency in [2] was 1.58 µM (active); in assay [15], > 9.22 µM (inactive); in [5], > 46 µM (inactive); in assay [17] it was 3.16 µM (active). In addition, the outcome in assay [6] was inactive. Also, the Potency result in assay [7], in [16], in assay [9], in assay [10], in [11] and in [12] was “inactive” each time. Further, in assay [13], the Potency entry is “inactive”. For the same compound, the activity change, negative = inhibition in [8] is -12.5% (inactive). Further, the results for the max response in assay [8] (setting [18]) and in assay [8] (setting [19]) were 3.66% and -11.1%, respectively.
